Laboratory results as given in ChEMBL document CHEMBL1961873, “Compounds: GSK PKIS; Assays: Nanosyn kinase panel” (2012).

Key:
[1] = molecular target: Ribosomal protein S6 kinase alpha-6 (Homo sapiens) (UniProt Q9UK32); conditions: at 1 µM;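 note: each value is a mean inhibition of RSK4 from a GSK PKIS panel screen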
[2] = molecular target: T1, Serine/threonine-protein kinase Sgk1 (Homo sapiens) (UniProt O00141); conditions: at 0.1 µM
T1 sequence (whole entry): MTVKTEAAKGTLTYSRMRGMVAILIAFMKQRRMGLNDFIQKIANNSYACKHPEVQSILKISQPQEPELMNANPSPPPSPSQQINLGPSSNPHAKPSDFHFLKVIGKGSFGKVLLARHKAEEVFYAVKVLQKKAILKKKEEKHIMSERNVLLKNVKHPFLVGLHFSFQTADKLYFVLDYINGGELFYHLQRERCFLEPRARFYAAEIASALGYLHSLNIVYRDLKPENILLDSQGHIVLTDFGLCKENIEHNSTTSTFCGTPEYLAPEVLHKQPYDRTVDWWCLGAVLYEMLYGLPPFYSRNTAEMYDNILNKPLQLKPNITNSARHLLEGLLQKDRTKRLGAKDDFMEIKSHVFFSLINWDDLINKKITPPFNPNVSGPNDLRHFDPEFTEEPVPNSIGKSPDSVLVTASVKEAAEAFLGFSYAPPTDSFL

[3] = molecular target: T1, Serine/threonine-protein kinase Sgk1 (Homo sapiens); conditions: at 1 µM
[4] = molecular target: T2, Serine/threonine-protein kinase Sgk2 (Homo sapiens) (UniProt Q9HBY8); conditions: at 0.1 µM
T2 sequence (whole entry): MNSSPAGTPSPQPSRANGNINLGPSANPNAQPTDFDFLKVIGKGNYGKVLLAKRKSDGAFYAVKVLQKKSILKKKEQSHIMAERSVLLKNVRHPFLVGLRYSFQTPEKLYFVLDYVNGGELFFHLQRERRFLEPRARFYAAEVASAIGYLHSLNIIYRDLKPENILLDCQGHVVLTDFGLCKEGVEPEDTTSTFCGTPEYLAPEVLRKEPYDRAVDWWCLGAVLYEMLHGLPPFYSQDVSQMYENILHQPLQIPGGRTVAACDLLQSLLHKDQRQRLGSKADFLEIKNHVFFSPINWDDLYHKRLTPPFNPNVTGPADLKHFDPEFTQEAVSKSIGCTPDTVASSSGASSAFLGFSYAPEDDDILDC

[5] = molecular target: T2, Serine/threonine-protein kinase Sgk2 (Homo sapiens); conditions: at 1 µM
[6] = molecular target: T3, Serine/threonine-protein kinase Sgk3 (Homo sapiens) (UniProt Q96BR1); conditions: at 0.1 µM
T3 sequence (whole entry): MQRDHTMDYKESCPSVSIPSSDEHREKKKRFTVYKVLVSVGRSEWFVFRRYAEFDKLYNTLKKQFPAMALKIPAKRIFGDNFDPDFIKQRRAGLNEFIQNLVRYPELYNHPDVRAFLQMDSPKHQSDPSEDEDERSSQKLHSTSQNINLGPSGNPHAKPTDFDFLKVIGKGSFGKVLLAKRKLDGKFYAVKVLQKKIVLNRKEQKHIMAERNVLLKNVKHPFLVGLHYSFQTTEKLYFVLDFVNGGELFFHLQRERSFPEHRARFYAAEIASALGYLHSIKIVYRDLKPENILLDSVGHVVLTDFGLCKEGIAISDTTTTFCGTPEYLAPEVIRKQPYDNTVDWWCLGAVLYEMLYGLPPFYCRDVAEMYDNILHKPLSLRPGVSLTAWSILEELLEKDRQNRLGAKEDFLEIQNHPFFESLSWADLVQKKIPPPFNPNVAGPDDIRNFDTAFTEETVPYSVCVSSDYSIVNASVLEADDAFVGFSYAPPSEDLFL

[7] = molecular target: T3, Serine/threonine-protein kinase Sgk3 (Homo sapiens); conditions: at 1 µM
[8] = molecular target: 5'-AMP-activated protein kinase catalytic subunit alpha-1 (Homo sapiens) (UniProt Q13131); conditions: at 0.1 µM
[9] = molecular target: 5'-AMP-activated protein kinase catalytic subunit alpha-1 (Homo sapiens) (UniProt Q13131); conditions: at 1 µM
[10] = molecular target: 5'-AMP-activated protein kinase catalytic subunit alpha-2 (Homo sapiens) (UniProt P54646); conditions: at 0.1 µM
[11] = molecular target: 5'-AMP-activated protein kinase catalytic subunit alpha-2 (Homo sapiens) (UniProt P54646); conditions: at 1 µM
[12] = molecular target: T4, NUAK family SNF1-like kinase 1 (Homo sapiens) (UniProt O60285); conditions: at 0.1 µM
T4 sequence (whole entry): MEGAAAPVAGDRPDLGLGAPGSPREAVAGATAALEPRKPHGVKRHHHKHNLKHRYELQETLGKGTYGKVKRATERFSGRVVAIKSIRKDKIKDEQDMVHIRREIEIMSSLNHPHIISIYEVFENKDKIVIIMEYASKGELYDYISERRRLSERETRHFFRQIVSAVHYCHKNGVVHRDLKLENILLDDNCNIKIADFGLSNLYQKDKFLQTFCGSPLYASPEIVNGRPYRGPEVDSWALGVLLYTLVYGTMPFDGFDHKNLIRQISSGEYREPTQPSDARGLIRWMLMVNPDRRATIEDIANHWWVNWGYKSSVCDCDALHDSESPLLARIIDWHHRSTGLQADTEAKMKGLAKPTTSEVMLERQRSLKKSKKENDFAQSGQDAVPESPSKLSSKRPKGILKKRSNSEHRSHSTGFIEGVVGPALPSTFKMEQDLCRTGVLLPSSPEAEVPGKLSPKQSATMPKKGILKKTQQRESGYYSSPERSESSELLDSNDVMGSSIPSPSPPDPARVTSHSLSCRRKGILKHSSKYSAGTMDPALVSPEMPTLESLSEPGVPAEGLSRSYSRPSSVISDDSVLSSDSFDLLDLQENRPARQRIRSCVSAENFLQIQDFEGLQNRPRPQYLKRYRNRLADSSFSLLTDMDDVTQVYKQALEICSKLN

[13] = molecular target: T4, NUAK family SNF1-like kinase 1 (Homo sapiens); conditions: at 1 µM
[14] = molecular target: T5, Serine/threonine-protein kinase BRSK1 (Homo sapiens) (UniProt Q8TDC3); conditions: at 0.1 µM
T5 sequence (whole entry): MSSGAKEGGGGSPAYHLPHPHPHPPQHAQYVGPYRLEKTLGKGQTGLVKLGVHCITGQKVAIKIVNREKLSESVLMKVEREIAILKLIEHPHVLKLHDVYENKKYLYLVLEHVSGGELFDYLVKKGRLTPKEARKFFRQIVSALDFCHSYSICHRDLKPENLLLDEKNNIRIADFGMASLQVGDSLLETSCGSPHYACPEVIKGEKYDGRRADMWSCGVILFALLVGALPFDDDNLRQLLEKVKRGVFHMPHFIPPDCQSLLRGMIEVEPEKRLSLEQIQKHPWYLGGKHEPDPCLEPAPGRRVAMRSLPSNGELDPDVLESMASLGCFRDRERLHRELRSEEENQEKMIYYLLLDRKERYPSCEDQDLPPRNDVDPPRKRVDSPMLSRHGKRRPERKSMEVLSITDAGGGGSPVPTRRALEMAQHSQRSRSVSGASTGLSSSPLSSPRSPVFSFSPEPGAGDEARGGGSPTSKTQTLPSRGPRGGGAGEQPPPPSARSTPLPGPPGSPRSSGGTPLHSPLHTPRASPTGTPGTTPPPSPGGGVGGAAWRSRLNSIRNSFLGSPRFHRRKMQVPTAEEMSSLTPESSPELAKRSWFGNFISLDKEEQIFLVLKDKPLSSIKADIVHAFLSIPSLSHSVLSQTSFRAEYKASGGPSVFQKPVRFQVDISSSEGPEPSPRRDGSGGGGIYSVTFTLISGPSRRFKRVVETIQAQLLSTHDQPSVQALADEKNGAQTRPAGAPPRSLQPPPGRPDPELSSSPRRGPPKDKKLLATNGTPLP

[15] = molecular target: T5, Serine/threonine-protein kinase BRSK1 (Homo sapiens); conditions: at 1 µM
[16] = molecular target: T6, Serine/threonine-protein kinase BRSK2 (Homo sapiens) (UniProt Q8IWQ3); conditions: at 0.1 µM
T6 sequence (whole entry): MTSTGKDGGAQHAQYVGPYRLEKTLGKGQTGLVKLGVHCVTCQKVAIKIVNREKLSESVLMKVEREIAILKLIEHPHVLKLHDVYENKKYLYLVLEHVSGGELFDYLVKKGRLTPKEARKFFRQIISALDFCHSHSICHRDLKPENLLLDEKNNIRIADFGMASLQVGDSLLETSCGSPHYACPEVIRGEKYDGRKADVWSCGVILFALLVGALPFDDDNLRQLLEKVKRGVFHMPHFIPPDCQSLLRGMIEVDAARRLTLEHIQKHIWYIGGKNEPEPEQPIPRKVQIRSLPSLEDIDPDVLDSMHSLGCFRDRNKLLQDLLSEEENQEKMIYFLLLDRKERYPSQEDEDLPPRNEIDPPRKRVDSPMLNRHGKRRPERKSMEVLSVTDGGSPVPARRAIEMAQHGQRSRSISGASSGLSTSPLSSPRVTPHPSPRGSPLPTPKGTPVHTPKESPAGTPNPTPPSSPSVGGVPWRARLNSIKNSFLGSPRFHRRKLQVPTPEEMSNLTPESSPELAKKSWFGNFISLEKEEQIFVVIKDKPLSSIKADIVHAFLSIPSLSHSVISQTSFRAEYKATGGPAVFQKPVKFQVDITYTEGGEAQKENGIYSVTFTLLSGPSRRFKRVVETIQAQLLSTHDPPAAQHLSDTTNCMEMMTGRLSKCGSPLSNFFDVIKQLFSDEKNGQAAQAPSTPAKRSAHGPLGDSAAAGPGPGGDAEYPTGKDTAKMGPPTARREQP

[17] = molecular target: T6, Serine/threonine-protein kinase BRSK2 (Homo sapiens); conditions: at 1 µM
[18] = molecular target: Calcium/calmodulin-dependent protein kinase type 1D (Homo sapiens) (UniProt Q8IU85); conditions: at 0.1 µM
[19] = molecular target: Calcium/calmodulin-dependent protein kinase type 1D (Homo sapiens) (UniProt Q8IU85); conditions: at 1 µM
[20] = molecular target: Calcium/calmodulin-dependent protein kinase type II subunit alpha (Homo sapiens) (UniProt Q9UQM7); conditions: at 0.1 µM;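 note: reported values are averages (mean inhibition of CAMK2A)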
Calcium/calmodulin-dependent protein kinase type II subunit alpha (Homo sapiens), sequence (Q9UQM7 whole entry): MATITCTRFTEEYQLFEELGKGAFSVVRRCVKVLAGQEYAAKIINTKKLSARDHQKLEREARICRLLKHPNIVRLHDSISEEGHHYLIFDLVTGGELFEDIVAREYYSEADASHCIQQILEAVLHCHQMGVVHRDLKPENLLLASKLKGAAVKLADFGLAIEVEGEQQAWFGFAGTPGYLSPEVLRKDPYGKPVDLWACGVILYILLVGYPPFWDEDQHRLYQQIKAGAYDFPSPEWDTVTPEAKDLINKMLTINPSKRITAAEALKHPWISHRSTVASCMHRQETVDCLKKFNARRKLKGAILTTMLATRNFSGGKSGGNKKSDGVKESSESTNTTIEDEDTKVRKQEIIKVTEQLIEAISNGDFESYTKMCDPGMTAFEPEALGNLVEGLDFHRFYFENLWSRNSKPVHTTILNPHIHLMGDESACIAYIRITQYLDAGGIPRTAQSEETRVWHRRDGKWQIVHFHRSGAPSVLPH

5'-AMP-activated protein kinase catalytic subunit alpha-1 (Homo sapiens), sequence (Q13131 whole entry, looked up): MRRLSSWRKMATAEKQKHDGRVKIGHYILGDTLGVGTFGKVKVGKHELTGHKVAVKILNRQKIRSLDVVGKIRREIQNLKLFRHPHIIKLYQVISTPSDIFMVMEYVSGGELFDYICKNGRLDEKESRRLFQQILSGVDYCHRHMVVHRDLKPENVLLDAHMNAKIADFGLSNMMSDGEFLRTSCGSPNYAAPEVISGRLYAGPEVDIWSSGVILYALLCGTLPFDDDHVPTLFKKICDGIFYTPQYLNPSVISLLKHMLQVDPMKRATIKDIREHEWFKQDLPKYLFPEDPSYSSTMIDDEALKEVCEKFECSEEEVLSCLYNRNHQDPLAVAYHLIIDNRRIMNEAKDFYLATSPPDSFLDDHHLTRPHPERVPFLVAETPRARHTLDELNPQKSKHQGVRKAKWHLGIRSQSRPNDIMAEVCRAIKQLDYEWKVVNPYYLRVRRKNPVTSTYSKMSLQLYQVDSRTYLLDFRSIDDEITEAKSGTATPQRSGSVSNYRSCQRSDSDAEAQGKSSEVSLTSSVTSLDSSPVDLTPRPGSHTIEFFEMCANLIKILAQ
Calcium/calmodulin-dependent protein kinase type 1D (Homo sapiens), sequence (Q8IU85 whole entry, looked up): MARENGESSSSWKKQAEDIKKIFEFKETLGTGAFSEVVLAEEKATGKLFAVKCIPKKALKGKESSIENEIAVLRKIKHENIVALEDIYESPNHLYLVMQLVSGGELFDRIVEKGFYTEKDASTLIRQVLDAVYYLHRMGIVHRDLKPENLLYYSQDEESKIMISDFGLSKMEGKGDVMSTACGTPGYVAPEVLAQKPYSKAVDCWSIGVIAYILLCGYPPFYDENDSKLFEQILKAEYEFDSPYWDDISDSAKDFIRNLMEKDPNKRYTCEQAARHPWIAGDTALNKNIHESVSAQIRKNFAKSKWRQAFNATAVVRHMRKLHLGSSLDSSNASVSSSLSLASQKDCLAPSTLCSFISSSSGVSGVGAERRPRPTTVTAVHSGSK
Ribosomal protein S6 kinase alpha-6 (Homo sapiens), sequence (Q9UK32 whole entry): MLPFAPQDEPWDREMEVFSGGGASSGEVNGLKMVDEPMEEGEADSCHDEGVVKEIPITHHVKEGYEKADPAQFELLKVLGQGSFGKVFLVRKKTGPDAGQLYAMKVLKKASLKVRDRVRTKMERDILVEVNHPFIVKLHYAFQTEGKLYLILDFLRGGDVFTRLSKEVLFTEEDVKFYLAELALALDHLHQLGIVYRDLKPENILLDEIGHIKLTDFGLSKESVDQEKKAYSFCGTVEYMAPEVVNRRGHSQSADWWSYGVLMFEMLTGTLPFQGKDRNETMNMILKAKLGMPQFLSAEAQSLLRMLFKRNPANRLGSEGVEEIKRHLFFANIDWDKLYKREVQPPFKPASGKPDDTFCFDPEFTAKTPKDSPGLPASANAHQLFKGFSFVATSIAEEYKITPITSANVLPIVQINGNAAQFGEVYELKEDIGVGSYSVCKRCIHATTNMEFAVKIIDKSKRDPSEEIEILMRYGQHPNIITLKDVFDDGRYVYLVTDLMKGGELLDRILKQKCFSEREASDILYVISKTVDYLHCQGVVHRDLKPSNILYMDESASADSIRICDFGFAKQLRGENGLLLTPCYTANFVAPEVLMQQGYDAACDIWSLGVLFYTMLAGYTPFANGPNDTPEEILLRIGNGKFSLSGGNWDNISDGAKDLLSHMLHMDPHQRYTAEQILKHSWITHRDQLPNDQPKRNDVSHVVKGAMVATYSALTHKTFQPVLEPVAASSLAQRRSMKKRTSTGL
5'-AMP-activated protein kinase catalytic subunit alpha-2 (Homo sapiens), sequence (P54646 whole entry, looked up): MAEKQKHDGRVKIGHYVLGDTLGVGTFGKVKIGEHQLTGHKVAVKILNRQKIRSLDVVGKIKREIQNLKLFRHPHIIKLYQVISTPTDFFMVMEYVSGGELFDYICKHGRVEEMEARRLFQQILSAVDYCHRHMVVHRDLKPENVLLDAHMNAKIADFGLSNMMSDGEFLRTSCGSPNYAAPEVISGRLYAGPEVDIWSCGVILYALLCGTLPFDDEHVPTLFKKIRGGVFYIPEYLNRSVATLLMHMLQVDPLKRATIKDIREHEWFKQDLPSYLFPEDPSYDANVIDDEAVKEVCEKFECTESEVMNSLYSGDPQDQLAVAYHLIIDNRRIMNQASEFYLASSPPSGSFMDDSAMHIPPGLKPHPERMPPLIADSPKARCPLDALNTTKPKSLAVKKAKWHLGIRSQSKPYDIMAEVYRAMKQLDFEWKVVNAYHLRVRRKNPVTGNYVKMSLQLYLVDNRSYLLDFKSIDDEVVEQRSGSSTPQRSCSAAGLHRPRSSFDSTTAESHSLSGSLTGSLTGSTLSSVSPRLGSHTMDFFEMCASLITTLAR

| Structure (SMILES) | inhibition [1] [%] | inhibition [2] [%] | inhibition [3] [%] | inhibition [4] [%] | inhibition [5] [%] | inhibition [6] [%] | inhibition [7] [%] | inhibition [8] [%] | inhibition [9] [%] | inhibition [10] [%] | inhibition [11] [%] | inhibition [12] [%] | inhibition [13] [%] | inhibition [14] [%] | inhibition [15] [%] | inhibition [16] [%] | inhibition [17] [%] | inhibition [18] [%] | inhibition [19] [%] | inhibition [20] [%] |
| --- | --- | --- | --- | --- | --- | --- | --- | --- | --- | --- | --- | --- | --- | --- | --- | --- | --- | --- | --- | --- |
| CS(=O)(=O)Nc1ccc(N/C=C2\C(=O)Nc3ccccc32)cc1 | 11 | 0.01 | 12.3 | -2.1 | 1.93 | -3.12 | -0.79 | 0.57 | 12 | -0.35 | 4.21 | 12.6 | 43.9 | 2.83 | 16.5 | 4.09 | 30.6 | -1.16 | 0.24 | -3.83 |
| CS(=O)(=O)CCN(CC#N)Cc1ccc(-c2ccc3ncnc(Nc4ccc(OCc5cccc(F)c5)c(Cl)c4)c3c2)o1 | -0.88 | 3.63 | 0.86 | 1.72 | -1.45 | 0.78 | 3.35 | 3.45 | 0.16 | 3.89 | -0.61 | 0.1 | 1.9 | 0.56 | -2.91 | 0.28 | 0.65 | -1.29 | -1.27 | -0.98 |
| Nc1ncnc2occ(-c3ccc(NC(=O)Nc4cc(C(F)(F)F)cc(C(F)(F)F)c4)cc3)c12 | 5.35 | -0.37 | 1.38 | 2.27 | 2.02 | 0.27 | -0.52 | 1.68 | 0.27 | -0.39 | 4.79 | 1.19 | 2.22 | 1.78 | 3.44 | 1.11 | 0.11 | 1.67 | 4.38 | 3.17 |
| CCn1c(-c2nonc2N)nc2cncc(C(=O)N3CC[C@H](N)C3)c21 | 25 | 7.33 | 29.4 | 6.54 | 44.6 | 19.6 | 68.1 | 4.01 | 6.61 | 4.72 | 6.01 | 0.02 | 0.59 | 1.37 | 2.48 | 0.94 | 6.07 | 1.79 | 0.54 | 3.71 |
| CCn1c(-c2nonc2N)nc2cncc(C(=O)N3CCNCC3)c21 | 2.55 | 1.92 | 4.77 | 3.56 | 4.56 | 5.25 | 6.39 | 3.24 | 4.88 | 8.15 | 3.25 | -0.04 | 2.51 | 2.38 | -2.27 | -0.27 | 2.15 | 0.79 | 2.87 | 4.62 |
| CC1=C(C(=O)Nc2ccc3[nH]ncc3c2)C(c2ccc(F)cc2)NC(=O)N1 (stereo not given) | 2.82 | 1.11 | 7.18 | -1.1 | 4.13 | 4.02 | 6.8 | 3.82 | 20.4 | 3.59 | 5.96 | 4.1 | 11.3 | 1.49 | 8.31 | 1.99 | 15.5 | 0.49 | -0.14 | -0.47 |
